The nature of assay [1]: NCI Yeast Anticancer Drug Screen. Data for the rad50 strain (AID 155).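 Note: 0% = growth of vehicle-only cultures of the same strain.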 The note with it: S. cerevisiae rad50 strain growth inhibition, active compounds read high. An outline of the steps:
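Growth of the mutant yeast was measured after compound exposure and referenced to vehicle-treated cultures.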

Assay [2] can be described thus: NCI Yeast Anticancer Drug Screen. Data for the mec2-1 strain (AID 157). The note with it: S. cerevisiae mec2-1 strain, active compounds read high. Summed up:
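Using mec2-1 yeast: add compound, measure growth, express inhibition versus vehicle-treated cultures.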

Assay [3] in a line: NCI Yeast Anticancer Drug Screen. Data for the sgs1 mgt1 strain (AID 161).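 Note: 0% = growth of cultures given vehicle only.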 The note with it: S. cerevisiae sgs1 mgt1 strain, active compounds read high. An outline of the steps: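 Growth of a repair-deficient yeast mutant was monitored after compound treatment and expressed as inhibition relative to vehicle-treated cultures.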
Assay [4] in a line: NCI Yeast Anticancer Drug Screen. Data for the cln2 rad14 strain (AID 165).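 Note: 0% = growth equal to vehicle treated cultures.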 The note with it: S. cerevisiae cln2 rad14 strain, active compounds read high. Summed up:
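Yeast strain cln2 rad14, bearing defects in cell cycle control and DNA repair, serves as the test system; values reflect growth inhibition compared with vehicle.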

Assay [5] in a line: NCI Yeast Anticancer Drug Screen. Data for the bub3 strain (AID 167). To be noted: S. cerevisiae bub3 mutant strain, active compounds read high. An outline of the steps: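 Whole-cell yeast assay. The mutant strain was incubated with compounds, and growth inhibition was determined by comparison with vehicle-treated cells.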
Assay [6] in a line: NCI Yeast Anticancer Drug Screen. Data for the mlh1 rad18 strain (AID 175). The note with it: S. cerevisiae mlh1 rad18 strain growth inhibition, active compounds read high. Summed up:
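Steps: expose repair-defective yeast to compound; measure growth; express inhibition against vehicle-treated controls.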

[7] abbreviates: at 5.0 µM (retest, dose inferred, filed as 0.5).
The mark [8] stands for this setting: at 50.0 µM (retest, dose inferred, filed as 5.0).

Compounds without any hit were thinned out: in the full panel of roughly 79,000, 15% have a hit. Values without a mark were called inactive. Calls of active or inactive are those of the source. Cut-off read from the data, not from the text of the source: active = growth inhibition above about 70%; inactive = the rest.

Turning to `COc1ccc2nc3cc(Cl)ccc3c(NCCNc3c4ccc(Cl)cc4nc4ccc(OC)cc34)c2c1`, the growth inhibition in assay [1] (setting [7]) is 34%; in assay [1] (setting [8]), 97% (active); in assay [1] (at 50.0 µM), 98.5% (active); in assay [2] (setting [7]), 26%; in assay [2] (setting [8]), 97% (active); in assay [2] (at 50.0 µM), 92.8% (active). Moreover, the growth inhibition was 20% in assay [3] (setting [7]); 99% (active) in assay [3] (setting [8]); 96.2% (active) in assay [3] (at 50.0 µM); 37% in assay [4] (setting [7]); 90% (active) in assay [4] (setting [8]); 98.4% (active) in assay [4] (at 50.0 µM). In addition, the growth inhibition in assay [5] (setting [7]) is 16%; in assay [5] (setting [8]), 97% (active); in assay [5] (at 50.0 µM), 99.2% (active); in assay [6] (setting [7]), 28%; in assay [6] (setting [8]), 97% (active); in assay [6] (at 50.0 µM) it was 97.3% (active).
With `O=C1c2ccccc2C(c2ccccc2)(c2ccccc2)N1c1ccccc1`, the growth inhibition is 3% in assay [1] (setting [7]); 79% (active) in assay [1] (setting [8]); 97% (active) in assay [1] (at 50.0 µM); -1% in assay [2] (setting [7]); 80% (active) in assay [2] (setting [8]); 96.5% (active) in assay [2] (at 50.0 µM). For the same compound, the growth inhibition was 28% in assay [3] (setting [7]); 90% (active) in assay [3] (setting [8]); 95.6% (active) in assay [3] (at 50.0 µM); 18% in assay [4] (setting [7]); 69% in assay [4] (setting [8]); 91.3% (active) in assay [4] (at 50.0 µM). Also, the growth inhibition was 5% in assay [5] (setting [7]); 81% (active) in assay [5] (setting [8]); 95.7% (active) in assay [5] (at 50.0 µM); 57% in assay [6] (setting [7]); 89% (active) in assay [6] (setting [8]); 95.6% (active) in assay [6] (at 50.0 µM).
With `Cc1c(CCl)c(=O)oc2c(C)c3occ(CCl)c(=O)c3cc12`, the growth inhibition in assay [1] (setting [7]) was 6%; in assay [1] (setting [8]), 12%; in assay [1] (at 50.0 µM), 80.1% (active); in assay [2] (setting [7]) it was 20%; in assay [2] (setting [8]), 31%; in assay [2] (at 50.0 µM), 82.5% (active). Further, the growth inhibition in assay [3] (setting [7]) is 17%; in assay [3] (setting [8]), 42%; in assay [3] (at 50.0 µM) it was 84.5% (active); in assay [4] (setting [7]), 41%; in assay [4] (setting [8]) it was 60%; in assay [4] (at 50.0 µM) it was 85.4% (active). Further, the growth inhibition in assay [5] (setting [7]) is 28%; in assay [5] (setting [8]) it was 57%; in assay [5] (at 50.0 µM) it was 87.5% (active); in assay [6] (setting [7]), 29%; in assay [6] (setting [8]), 67%; in assay [6] (at 50.0 µM), 77.7% (active).
As for `C=CC(=O)NC(=O)Nc1ccc(Cl)cc1`, the growth inhibition in assay [1] (setting [7]) is 18%; in assay [1] (setting [8]), 97% (active); in assay [1] (at 50.0 µM), 98% (active); in assay [2] (setting [7]), 32%; in assay [2] (setting [8]), 98% (active); in assay [2] (at 50.0 µM), 98.2% (active). The growth inhibition in assay [3] (setting [7]) is 27%; in assay [3] (setting [8]), 99% (active); in assay [3] (at 50.0 µM), 98.9% (active); in assay [4] (setting [7]), 10%; in assay [4] (setting [8]) it was 98% (active); in assay [4] (at 50.0 µM), 97.5% (active). Further, the growth inhibition is 23% in assay [5] (setting [7]); 97% (active) in assay [5] (setting [8]); 98.3% (active) in assay [5] (at 50.0 µM); 25% in assay [6] (setting [7]); 99% (active) in assay [6] (setting [8]); 98.7% (active) in assay [6] (at 50.0 µM).
`CC1=CC2C(O)(CC(CO)=CC3C4C(C)(C)C4(OC(=O)c4ccccc4)C(OC(=O)c4ccccc4)C(C)C32O)C1=O` (stereo not given): the growth inhibition in assay [1] (setting [7]) was 95% (active); in assay [1] (setting [8]), 96% (active); in assay [1] (at 50.0 µM), 90.3% (active); in assay [2] (setting [7]) it was 96% (active); in assay [2] (setting [8]), 98% (active); in assay [2] (at 50.0 µM), 91.7% (active). The growth inhibition was 96% (active) in assay [3] (setting [7]); 97% (active) in assay [3] (setting [8]); 92% (active) in assay [3] (at 50.0 µM); 73% (active) in assay [4] (setting [7]); 97% (active) in assay [4] (setting [8]); 88.3% (active) in assay [4] (at 50.0 µM). In addition, the growth inhibition in assay [5] (setting [7]) is 95% (active); in assay [5] (setting [8]), 96% (active); in assay [5] (at 50.0 µM), 89.2% (active); in assay [6] (setting [7]) it was 97% (active); in assay [6] (setting [8]), 97% (active); in assay [6] (at 50.0 µM) it was 88.6% (active).
As for `CCCCCCC(C)OC(=O)/C=C/c1ccccc1` (stereo not given), the growth inhibition was 4% in assay [1] (setting [7]); 4% in assay [1] (setting [8]); 33.5% in assay [1] (at 50.0 µM); -2% in assay [2] (setting [7]); 1% in assay [2] (setting [8]); 14.2% in assay [2] (at 50.0 µM). Moreover, the growth inhibition in assay [3] (setting [7]) is 5%; in assay [3] (setting [8]), 10%; in assay [3] (at 50.0 µM), 11.9%; in assay [4] (setting [7]) it was 0%; in assay [4] (setting [8]) it was 1%; in assay [4] (at 50.0 µM) it was 39.4%. For the same compound, the growth inhibition in assay [5] (setting [7]) is 2%; in assay [5] (setting [8]), 13%; in assay [5] (at 50.0 µM), 17.5%; in assay [6] (setting [7]), 19%; in assay [6] (setting [8]) it was -6%; in assay [6] (at 50.0 µM) it was 26.9%.
As to `O=C(CNC(=O)C(CSCc1ccccc1)NC(=O)OCc1ccccc1)Oc1c(Cl)c(Cl)c(Cl)c(Cl)c1Cl` (stereo not given), the growth inhibition in assay [1] (setting [7]) was 10%; in assay [1] (setting [8]) it was 34%; in assay [1] (at 50.0 µM), 46.9%; in assay [2] (setting [7]) it was 8%; in assay [2] (setting [8]), 30%; in assay [2] (at 50.0 µM), 61.9%. Further, the growth inhibition is 2% in assay [3] (setting [7]); 30% in assay [3] (setting [8]); 68.8% in assay [3] (at 50.0 µM); 3% in assay [4] (setting [7]); 20% in assay [4] (setting [8]); 25.6% in assay [4] (at 50.0 µM). For the same compound, the growth inhibition in assay [5] (setting [7]) was -4%; in assay [5] (setting [8]), 13%; in assay [5] (at 50.0 µM), 15.9%; in assay [6] (setting [7]), 9%; in assay [6] (setting [8]), 51%; in assay [6] (at 50.0 µM), 66.4%.
For `CC1=NC2=NC(CCCC(=O)OCc3ccc(Cl)c(Cl)c3)=NC3=CC=CC(=N1)N32`, the growth inhibition in assay [1] (setting [7]) is 9%; in assay [1] (setting [8]), 54%; in assay [1] (at 50.0 µM), 61.1%; in assay [2] (setting [7]), 17%; in assay [2] (setting [8]) it was 52%; in assay [2] (at 50.0 µM), 31.1%. Moreover, the growth inhibition in assay [3] (setting [7]) was 5%; in assay [3] (setting [8]), 60%; in assay [3] (at 50.0 µM), 67.7%; in assay [4] (setting [7]) it was 6%; in assay [4] (setting [8]) it was 46%; in assay [4] (at 50.0 µM), 41%. Also, the growth inhibition in assay [5] (setting [7]) was 1%; in assay [5] (setting [8]) it was 38%; in assay [5] (at 50.0 µM) it was 7.65%; in assay [6] (setting [7]), 5%; in assay [6] (setting [8]), 58%; in assay [6] (at 50.0 µM) it was 63.1%.
For `C1=NCCN=Cc2ccccc2NCCNc2ccccc21`, the growth inhibition was 3% in assay [1] (setting [7]); 2% in assay [1] (setting [8]); 55.2% in assay [1] (at 50.0 µM); 6% in assay [2] (setting [7]); -20% in assay [2] (setting [8]); 58.6% in assay [2] (at 50.0 µM). Besides, the growth inhibition in assay [3] (setting [7]) was 4%; in assay [3] (setting [8]) it was 41%; in assay [3] (at 50.0 µM), 74.8% (active); in assay [4] (setting [7]), 15%; in assay [4] (setting [8]), 23%; in assay [4] (at 50.0 µM), 53.5%. The growth inhibition in assay [5] (setting [7]) was 6%; in assay [5] (setting [8]) it was 6%; in assay [5] (at 50.0 µM) it was 43.5%; in assay [6] (setting [7]) it was -3%; in assay [6] (setting [8]) it was -2%; in assay [6] (at 50.0 µM), 69%.
In the case of `COC(=O)c1cc(C)c2sc3ccccc3c2c1C`, the growth inhibition in assay [1] (setting [7]) was -13%; in assay [1] (setting [8]) it was 29%; in assay [1] (at 50.0 µM), 73.1% (active); in assay [2] (setting [7]), -8%; in assay [2] (setting [8]), 23%; in assay [2] (at 50.0 µM), 5.3%. Further, the growth inhibition in assay [3] (setting [7]) was -7%; in assay [3] (setting [8]), 51%; in assay [3] (at 50.0 µM), 75.2% (active); in assay [4] (setting [7]), -8%; in assay [4] (setting [8]) it was 16%; in assay [4] (at 50.0 µM), -24.1%. Moreover, the growth inhibition in assay [5] (setting [7]) was -21%; in assay [5] (setting [8]) it was 21%; in assay [5] (at 50.0 µM) it was 31.4%; in assay [6] (setting [7]), -3%; in assay [6] (setting [8]) it was 38%; in assay [6] (at 50.0 µM) it was 61.5%.

The values are drawn from PubChem BioAssay (NCI).
